Test results published in the supplement of paper PMC6555819.

System: PPARg DBDmut IVT, anti-PPARg (DBD mutation: PPARg1 K132A/R137A, NR concentration 270 nM)
Experiment: PBM binding z-score (relative to random genomic background probes); higher = stronger binding; sequences stand for … in GC…GCGATTGACAGCGTAGAATGAAGG
Procedure, shortened: (§1)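 The probes on custom Agilent 4×180K protein-binding microarrays were double-stranded, with 34-nt variable regions bearing direct-repeat seeds, single-nucleotide variants, half-site ablations and random human genomic background sequences. Incubation lasted 1 h with ligand-free nuclear receptor dimers in PBS pH 7.4, 2% milk, 0.02% Triton X-100, 1 mM DTT, 0.2 mg/mL BSA and 0.4 mg/ml salmon testes DNA. Antibodies against each partner (one per run) detected bound dimers, and fluorescence scans were regression-normalized. Binding z-scores take the random background probes as reference.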

Sequence	PBM binding z-score
CGTACTAGGTCAAGGACAGTGAATCTCCGCACGC	1.3
AGAATGAGGTTATACGTAGATCAGGGAAGAAAGT	1.16
CCTTACGGGTCACTGACACGTTATAGCATTTGGA	0.499
CGAACTATGTCATTGACAGGACAGTGAATAGTAA	1.15
AGAACGAGGGCAATGAATTGATAGCACGGGTGGC	-0.0881
TCTTGTAGATCAAAGGTTAAGGAAGCCGAAGCCT	0.543
GCTCACGGGTCAAAGGTTATAGCATGAATAGAAT	0.56
ATCTCTAGGTAACAAGTTCTGTGAAAGAGAGGAC	1.11
GCTCGGAGGACAAGGTCAGAACTTTGTCCGTAGA	-0.981
CCTTACGGATCACTGACAGGTTATAGCATTTGGA	0.544
ATACCAAGGTGATCGTGAGGTCGTTGGTACTAAC	-0.0791
ATCTCTAGGTAACAAGTTCAGTGACAGAGAGGAC	1.17
TAGCCTAGGTCATTTAGGGGCCAGTATAGAAAGC	-0.286
CGTCCAAGGTCAATGCTAGTTCAGTGAAAGCATT	0.145
CCTACTGGGGCAAAAAGGTCATTGATGCCGATAA	1.73
ACAGACAGGTGAGTGAAGGTAACTAAGCTGGACG	-0.677
CAAACTAGGTCAAGTTCAAAGTCGGTTTGTGCCA	4.23
CAAACTAGGTCAAGAGGTCATAGTCCGCTTCCCG	2.09
ACAGACAGTTGATGAAGGTAACTCAGGCTATCAT	0.538
ATCTCTAGGTAAAGATGGTTCAGTGAATGCAAAT	0.863

Sequence	PBM binding z-score
TCTAACAGGCCAGAGGGTCACTCAAGAGGTACGG	-0.0122
TCTGGCAGGCCAGAGGGTCACTCAAGAGGTACGG	-0.915
ACGGACAGGTGAGTGAAGGTAACTCAGCTGGACG	-0.701
CCTACTGTGCCACGAAAGGTCATTGATTCAGTGA	0.678
ATCGAAAGGCCGAGGTGAGTATAGAGAAAGGGAA	0.0911
ATCGAAAGGTCGAGGTGCGTATAGAGAAAGGGAA	0.0547
ACTATTAGTTGAGACGAGGGGAACCGATAGGTTG	0.931
TCTATTAGTTGATTAGGTCAACCGAAACAGCGGA	1.8
GCTGCTAGGTCAACTGATGGTCAGCTTAAGCTCG	-0.587
GGAGCGAGGGCATTCGAGTTGATAGCATGGCGAT	-1.62
CAAACTAGGTCACGAAAGGTCAAACTCGAATGAC	2.02
CCTTACGGATCACGAGGTTATAGCACGACGAGCG	0.232
TCAGACAGGTGAAGATAACTCAGGTACGCAGTCG	0.567
TAGCCTAGGTCATTGGCCCAGTATAGTACGCATC	-0.598
ACTCGCAGGCCAAGGGTCACTCAAGATTAGTCCG	0.18
CAAACTAGGTCACGAAAGGTCGAAGTCGAATGAC	3.15
TCTCGGAGGACACGACGGTCAGAGCTTTCCAGAG	-0.952
CCGAGTAGGTTATGGGGCATTCAAGCAACGGTGA	0.0415
TTACCAACGTGAAGGTCGTTGATCCCTCTGTAGA	-0.0405
TCTATTAGTTGGAGGGCAACCGACGAGTCCGTTT	-0.289

System: PPARg homodimer (NR concentration 180 nM)
Experiment: as above
Procedure, shortened: as §1

Sequence	PBM binding z-score
CGTACTAGGTCAAGGACAGTGAATCTCCGCACGC	2.34
AGAATGAGGTTATACGTAGATCAGGGAAGAAAGT	0.9
CCTTACGGGTCACTGACACGTTATAGCATTTGGA	1.94
CGAACTATGTCATTGACAGGACAGTGAATAGTAA	0.302
AGAACGAGGGCAATGAATTGATAGCACGGGTGGC	-0.139
TCTTGTAGATCAAAGGTTAAGGAAGCCGAAGCCT	1.02
GCTCACGGGTCAAAGGTTATAGCATGAATAGAAT	2.09
ATCTCTAGGTAACAAGTTCTGTGAAAGAGAGGAC	0.9
GCTCGGAGGACAAGGTCAGAACTTTGTCCGTAGA	0.718
CCTTACGGATCACTGACAGGTTATAGCATTTGGA	0.811
ATACCAAGGTGATCGTGAGGTCGTTGGTACTAAC	0.658
ATCTCTAGGTAACAAGTTCAGTGACAGAGAGGAC	1.56
TAGCCTAGGTCATTTAGGGGCCAGTATAGAAAGC	1.87
CGTCCAAGGTCAATGCTAGTTCAGTGAAAGCATT	3.77
CCTACTGGGGCAAAAAGGTCATTGATGCCGATAA	5.37
ACAGACAGGTGAGTGAAGGTAACTAAGCTGGACG	-0.864
CAAACTAGGTCAAGTTCAAAGTCGGTTTGTGCCA	3.54
CAAACTAGGTCAAGAGGTCATAGTCCGCTTCCCG	5.93
ACAGACAGTTGATGAAGGTAACTCAGGCTATCAT	0.771
ATCTCTAGGTAAAGATGGTTCAGTGAATGCAAAT	0.000234

Sequence	PBM binding z-score
TCTAACAGGCCAGAGGGTCACTCAAGAGGTACGG	1.11
TCTGGCAGGCCAGAGGGTCACTCAAGAGGTACGG	0.353
ACGGACAGGTGAGTGAAGGTAACTCAGCTGGACG	-0.338
CCTACTGTGCCACGAAAGGTCATTGATTCAGTGA	3.62
ATCGAAAGGCCGAGGTGAGTATAGAGAAAGGGAA	0.14
ATCGAAAGGTCGAGGTGCGTATAGAGAAAGGGAA	1.09
ACTATTAGTTGAGACGAGGGGAACCGATAGGTTG	-0.148
TCTATTAGTTGATTAGGTCAACCGAAACAGCGGA	2.28
GCTGCTAGGTCAACTGATGGTCAGCTTAAGCTCG	2.5
GGAGCGAGGGCATTCGAGTTGATAGCATGGCGAT	-0.569
CAAACTAGGTCACGAAAGGTCAAACTCGAATGAC	5.15
CCTTACGGATCACGAGGTTATAGCACGACGAGCG	1.02
TCAGACAGGTGAAGATAACTCAGGTACGCAGTCG	0.861
TAGCCTAGGTCATTGGCCCAGTATAGTACGCATC	1.5
ACTCGCAGGCCAAGGGTCACTCAAGATTAGTCCG	2.03
CAAACTAGGTCACGAAAGGTCGAAGTCGAATGAC	3.9
TCTCGGAGGACACGACGGTCAGAGCTTTCCAGAG	-0.596
CCGAGTAGGTTATGGGGCATTCAAGCAACGGTGA	1.36
TTACCAACGTGAAGGTCGTTGATCCCTCTGTAGA	0.497
TCTATTAGTTGGAGGGCAACCGACGAGTCCGTTT	1.04
